# In the library only some 2.2% were active in any assay of this set; here they are far more common.
# TMEM16A inh – blocks the mouse calcium-activated chloride channel TMEM16A | HEK293 TMEM16A/YFP iodide influx fluorescence, ionomycin | normalized B-score (activity score, 25-100; higher = stronger inhibition) at 10 µM | 310,000 compounds, 1.2% hits | AID 588511;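 active means ratio plate-corrected score three or more library SD toward inhibition, starting fluorescence score within five deviations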;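 further: score derived from kinetic fluorescence span divided by baseline fluorescence per well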
# TLR4 MyD88 comp – blocks binding of human TLR4 to MyD88; inhibition, % at 8.4 µM; 200,000 compounds, 0.18% hits; AID 861; HeLa CL3-4 TLR4/MyD88 BLA complementation, FRET ratio; in the data active means inhibition above about 25%;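 further: 0% = vehicle and 100% = reference inhibitor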
# NOD2-RIPK2 inh – blocks binding of human NOD2 to RIPK2 | O43353 | CHO BLA complementation NOD2-RIPK2, CCF4 ratio | inhibition, % at 4.98 µM | 360,000 compounds, 0.38% hits; in the data active means inhibition above about 21%;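 further: 0% = vehicle only and 100% = reference blocker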
# Target sequence (O43353 whole entry, looked up): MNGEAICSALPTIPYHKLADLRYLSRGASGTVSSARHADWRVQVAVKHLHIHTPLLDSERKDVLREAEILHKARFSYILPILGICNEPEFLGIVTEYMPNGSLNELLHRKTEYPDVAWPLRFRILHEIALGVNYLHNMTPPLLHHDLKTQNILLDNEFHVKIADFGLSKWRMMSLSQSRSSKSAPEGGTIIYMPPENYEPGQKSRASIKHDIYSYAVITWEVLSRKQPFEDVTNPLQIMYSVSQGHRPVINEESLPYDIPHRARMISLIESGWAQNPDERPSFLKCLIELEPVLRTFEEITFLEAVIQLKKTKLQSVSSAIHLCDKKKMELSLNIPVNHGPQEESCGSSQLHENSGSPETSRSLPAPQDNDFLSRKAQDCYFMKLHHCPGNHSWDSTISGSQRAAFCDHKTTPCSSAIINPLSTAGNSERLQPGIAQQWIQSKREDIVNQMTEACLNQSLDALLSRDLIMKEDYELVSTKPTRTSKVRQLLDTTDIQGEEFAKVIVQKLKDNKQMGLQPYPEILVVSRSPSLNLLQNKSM
# GRK2 inh – human GRK2 inhibition via aptamer displacement; P25098; bead flow cytometry, FAM-aptamer displacement from GRK2; inhibition of aptamer binding, % at 10 µM; 330,000 compounds, 0.59% hits; AID 488847;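 active means inhibition of aptamer binding above 40%, roughly 3 SD of noise, on plates passing a quality check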;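 further: median bead fluorescence of bound FAM aptamer so fluorescent compounds give negative values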
# ANO1 activ – activators or potentiators of mouse TMEM16A chloride channel; Q8BHY3; B-score at 10 µM; HEK293 TMEM16A/YFP-H148Q/I152L, iodide quench fluorescence; active compounds read low; 340,000 compounds, 0.3% hits;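 active means fluorescence-ratio B-score plate-corrected deviation score at least 3 library SD below zero, with starting fluorescence score within 5 deviations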;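 further: channel opened by trigger with iodide after compound preincubation; score built on the fluorescence ratio of max minus min over baseline; more negative score means more quench and so TMEM16A activation or potentiation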
# TLR9-MyD88 inh – inhibitors of human TLR9-MyD88 binding; 340,000 compounds, 0.21% hits; CHO BLA complementation TLR9-MyD88, CCF4 FRET ratio; Q9NR96+Q99836; AID 504734; inhibition, % at 4.98 µM;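 active means inhibition above the mean over all tested compounds plus 3 SD, cut at about 21% in these data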;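 further: 0% = DMSO only wells and 100% = clavulanate BLA inhibitor control wells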
# TMEM16A reconf – re-confirmation of mouse TMEM16A chloride channel inhibitors; shares compounds with TMEM16A inh; HEK293 TMEM16A/YFP-H148Q, iodide quench fluorescence; ionomycin added to raise cell calcium; inhibition, % at 10 µM; 2,300 compounds, 39% hits;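 active means mean duplicate percent inhibition, scaled so buffer wells are 0 and the reference blocker 100, over three buffer SD above buffer mean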
# TMEM16A Ca cntr – counter-screen for TMEM16A inhibitors: effect on calcium mobilization. shares compounds with TMEM16A inh. TMEM16A/YFP HEK293, Fluo4 calcium mobilization. calcium response (% of ionomycin), % at 10 µM. 2,300 compounds, 2% hits;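 active means duplicate-averaged calcium signal over 20% of the ionomycin maximum, relative to buffer baseline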;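 further: each well's signal is peak minus trough fluorescence divided by its pre-addition baseline; 0% = buffer wells and 100% = ionomycin wells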
# Parental YFP cnt – parental YFP-HEK293 iodide quench counter-screen activity; shares compounds with TMEM16A inh; ionomycin; YFP ratio F(max-min)/F0 at 10 µM; 2,300 tested, under 10 active; AID 652233;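 active means yellow fluorescent protein signal ratio exceeding the buffer control mean by over 5 SD of those controls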;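 further: ratio is mean of duplicate wells from kinetic YFP trace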
# ClC-1 inh – blocks the rat ClC-1 voltage-dependent chloride channel; CHO ClC-1-YFP, iodide influx fluorescence quench; iodide control reads 0, buffer control 100; shares compounds with TMEM16A inh; 2,300 tested, under 10 active; ratio percent, % at 10 µM;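 active means duplicate-mean ratio percent above the mean of iodide-only control wells, which defines zero, plus 5 of their SD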;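 further: higher percent means stronger block of ClC-1 iodide influx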
# Starred values were filed as active, the others as inactive; i = inactive; nt = no result given.
SMILES,TMEM16A inh,TLR4 MyD88 comp,NOD2-RIPK2 inh,GRK2 inh,ANO1 activ,TLR9-MyD88 inh,TMEM16A reconf,TMEM16A Ca cntr,Parental YFP cnt,ClC-1 inh
O=[N+]([O-])c1cc([N+](=O)[O-])c2nonc2c1Nc1ccc(O)cc1,i,nt,1,0,i,-4,nt,nt,nt,nt
C(=NNc1ccc2ccccc2n1)c1ccccn1,nt,nt,-5,nt,nt,nt,nt,nt,nt,nt
Cc1ccc(OCc2nc3ccccc3n2C(C(=O)NC(C)(C)C)c2ccncc2)cc1 (centres undefined),nt,nt,7,nt,nt,nt,nt,nt,nt,nt
O=S(=O)(c1cccc2nonc12)N1CCCCCC1,i,-9,-13,1,i,-6,i,i,-0.9,-4
CC(C)c1ccc(N(C)C(=O)Cc2c(C(=O)O)n(C)c3ccccc23)cc1,i,nt,-8,0,i,-5,nt,nt,nt,nt
N/C(=N\OC(=O)c1cccc(F)c1)c1ccccc1,25*,22,-5,1,i,1,i,i,-0.9,-9
O=C(Nc1ccc(Cl)cc1)c1cccs1,25*,5,0,1,i,0,i,i,-1.1,-15
COc1ccc(OC)c(CN2C(=O)c3ccccc3C2c2nnnn2C2CCCC2)c1 (centres undefined),nt,nt,-1,nt,nt,nt,nt,nt,nt,nt
CC1=NN(c2ccccc2)C(=O)/C1=C/C=C/C=C/N(C)C,i,-2,-12,8,i,4,nt,nt,nt,nt
O=C1c2cccc3c(N4CCCCC4)ccc(c23)C(=O)N1CCO,i,7,21,0,i,13,i,i,-1.1,-50
CC1CN(C(=O)CCC(=O)N2CCN(c3cccc(C(F)(F)F)c3)CC2)c2ccccc2O1 (centres undefined),25*,nt,-2,0,i,-4,20%*,i,-0.95,-4
O=C(Nc1ccc(OCc2ccccc2)cc1)c1cccc([N+](=O)[O-])c1,i,6,-10,0,i,6,nt,nt,nt,nt
COc1cc(/C=C(\C#N)c2nc3ccccc3[nH]2)ccc1OC(=O)c1ccco1,i,-9,-3,7,i,7,nt,nt,nt,nt
COc1ccc(CNS(=O)(=O)c2ccc3c(c2)CC(C)N3C(=O)C2CC2)cc1 (centres undefined),i,nt,7,1,i,6,nt,nt,nt,nt
Cc1cccc(N2CCN(C(=O)CSCc3c(C)noc3C)CC2)c1C,100*,6,9,2,i,1,42%*,i,-0.85,-18
CCCc1cc(=O)oc2cc(OCC(=O)N3CC[C@@]4(O)CCCC[C@H]4C3)ccc12,nt,nt,-11,nt,nt,nt,nt,nt,nt,nt
COc1cccc(Nc2nc(C(N)C3CCCCC3)cs2)n1 (centres undefined),nt,nt,-7,nt,nt,nt,nt,nt,nt,nt
CCN(CC)C(=O)C1=C(C)N(Cc2ccc(F)cc2)C(=O)C(CC(=O)NCCCN(C)C)C1 (centres undefined),nt,nt,6,nt,nt,-8,nt,nt,nt,nt
COc1ccc(C)cc1NC(=O)c1ccccc1NS(=O)(=O)c1ccc(Cl)s1,100*,3,-5,0,i,-7,48%*,i,-1,-13
O=C(CC1C=Cc2ccccc2N1C(=O)c1ccccc1)c1ccccc1 (centres undefined),100*,nt,-13,0,i,4,20%*,i,-1.1,-2
O=C(Nc1nc(-c2ccccc2)cs1)c1cccs1,25*,-10,1,0,i,-1,22%*,i,-1.1,-2
OC1(c2ccc(OC(F)F)cc2)CSC(=Nc2cccnc2)N1C1CC1 (centres undefined),100*,8,12,20,i,-2,20%*,i,-1.3,-24
COc1cccc(/C=N/NC(=O)CC2C(=O)NN=C2C)c1OC (centres undefined),i,-9,-3,1,i,2,nt,nt,nt,nt
Cc1nn(-c2ccc(NC(=O)c3ccncc3)cc2)c(C)c1Cl,25*,nt,-2,4,i,-5,18%*,i,-0.89,-2
CC1C(=O)OC2C1CCC1(C)C3(C)C(=O)C=CC213 (centres undefined),nt,nt,-11,nt,nt,nt,nt,nt,nt,nt
SMILES,TMEM16A inh,TLR4 MyD88 comp,NOD2-RIPK2 inh,GRK2 inh,ANO1 activ,TLR9-MyD88 inh,TMEM16A reconf,TMEM16A Ca cntr,Parental YFP cnt,ClC-1 inh
Cc1ccc2c(c1)c(N=O)c(O)n2Cc1ccc(Cl)cc1,i,17,1,2,i,13,nt,nt,nt,nt
O=C(N/N=C\c1cn(-c2ccccc2)nc1-c1ccccc1)c1ccc(Br)o1,i,-13,4,1,i,-4,nt,nt,nt,nt
CCCCOC(=O)c1ccc(NC(=O)c2ccccc2OC)cc1,100*,-15,1,3,i,-8,36%*,i,-1.1,-8
COc1cccc(Nc2nc(NCC3CCCO3)c3ccccc3n2)c1 (centres undefined),100*,-3,-2,0,i,-32,44%*,i,-1.1,-19
COC(=O)C1=CN(c2ccc(N3CCOCC3)cc2)C(N)=C(C#N)C1c1cccc(F)c1 (centres undefined),nt,nt,-5,nt,nt,nt,nt,nt,nt,nt
CCN1C(=O)/C(=C/C=C2/SCCN2C)SC1=S,i,-12,-3,0,i,-2,24%*,i,-0.59,17
O=S(=O)(NCCSCc1c(Cl)cccc1Cl)c1ccc2c(c1)OCCO2,25*,10,3,3,i,-13,i,i,-1.1,-10
Cc1cccc2c(SCC(N)=O)nc(-c3ccccc3)nc12,100*,nt,3,0,i,-3,i,i,-1.2,-12
CC(=O)N1CCC(C(=O)N2c3ccccc3N=C(c3ccc4c(c3)OCO4)C2C(=O)Nc2c(C)cccc2C)CC1 (centres undefined),nt,nt,7,nt,nt,nt,nt,nt,nt,nt
CCN1/C(=C/C=C/C=C/C=C/c2sc3ccccc3[n+]2CC)Sc2ccccc21,i,nt,7,22,i,1,45%*,i,-0.88,-18
Cc1ccc(-c2nc3ncccn3c2Nc2ccccc2C)o1,i,21,5,1,i,0,nt,nt,nt,nt
